Bioassay records deposited in PubChem by National Center for Advancing Translational Sciences (NCATS).
HttQ103 aggreg: mutant huntingtin aggregation inhibition; Potency, µM (top dose mostly 46.1 µM), for the others: top-dose activity change, negative = inhibition, most hits filed as inhibitors; 220,000 compounds, 1.1% hits; PC12 HttQ103-GFP aggregates, Acumen cytometry, 40 h; AID 1688; note: potency is the fitted concentration of half-maximal effect; % is set by controls: 0 for no effect and ±100 for the full control effect; nearly all actives have a fitted effect of over 60% in size
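Steps: seed 1500 PC12 HTTQ103-GFP cells/well; add tebufenozide, 100 nM final; add compound titration; add ATPLite reagent; quantify GFP aggregates by laser scanning cytometry.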
GoLoco inh red: inhibitors of human Gai1-RGS12 GoLoco interaction (red fluorophore). Potency, µM (series often up to 61.6 µM), for the others: top-dose activity, negative = inhibition, actives largely listed as inhibitors. Gai1:RGS12 GoLoco peptide FP, rhodamine, 10 min. P63096. 230,000 compounds, 0.44% hits; active = well fitted inhibition curve with a large enough effect, not every such curve was filed as active; inactive = no such curve, though single readings can be large or run the other way; note: potency is the fitted concentration of half-maximal effect; % is set by controls: 0 for no effect and ±100 for the full control effect; nearly all actives have a fitted effect of over 30% in size
HTT cytoprotect: protects HTT-Q103 PC12 cells, measured by ATP; PC12 HTT-Q103 induced, cytoprotection, ATP luminescence, 40 h; Potency, µM (top dose mostly 56.4 µM), for inactives: cytoprotection (ATP increase), hits mostly activators; 230,000 compounds, 0.14% hits; AID 1471; note: potency is the fitted concentration of half-maximal effect; % of control where 0% means no effect; nearly all actives have a fitted effect of over 45% in size
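Compounds added alongside 100 nM tebufenozide, which induces toxic Q103 huntingtin exon 1-GFP in stable PC12 cells; surviving cells quantified by luminescent ATP measurement. Medium: phenol red-free DMEM, 5% equine and 5% calf serum.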
ALDH1A1 block: ALDH1A1 (human) enzyme inhibition; Purified ALDH1A1, NADH fluorescence, propionaldehyde substrate; Potency, µM (doses to about 75.3 µM), for the others: top-dose activity, negative = inhibition, usual class: inhibitors; P00352; AID 1030; 220,000 compounds, 7.3% hits; active = well fitted inhibition curve with a large enough effect, not every such curve was filed as active; inconclusive = small, poorly fitted or top-dose-only effect, or another doubt; inactive = no such curve, though single readings can be large or run the other way;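 note: potency is the fitted concentration of half-maximal effect; plate controls were no enzyme wells and a reference inhibitor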
Target sequence (P00352 whole entry, looked up): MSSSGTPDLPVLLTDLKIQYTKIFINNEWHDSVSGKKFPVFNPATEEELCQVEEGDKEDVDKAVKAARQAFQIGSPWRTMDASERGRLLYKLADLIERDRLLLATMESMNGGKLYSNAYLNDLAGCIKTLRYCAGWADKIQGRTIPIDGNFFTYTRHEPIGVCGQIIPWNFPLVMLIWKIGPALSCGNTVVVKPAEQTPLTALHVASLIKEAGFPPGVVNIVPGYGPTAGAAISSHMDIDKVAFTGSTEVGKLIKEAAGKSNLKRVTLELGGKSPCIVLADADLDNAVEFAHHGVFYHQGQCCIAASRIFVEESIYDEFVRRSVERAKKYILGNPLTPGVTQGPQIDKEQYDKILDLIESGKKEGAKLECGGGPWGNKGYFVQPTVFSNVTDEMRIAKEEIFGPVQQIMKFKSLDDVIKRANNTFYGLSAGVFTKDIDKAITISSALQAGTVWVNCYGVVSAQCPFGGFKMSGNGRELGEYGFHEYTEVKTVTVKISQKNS
HPGD block: HPGD (human) dehydrogenase inhibition; P15428; purified HPGD, NADH fluorescence kinetic, PGE2 substrate; Potency, µM, without a hit: at the top dose activity change, negative = inhibition, hits mostly inhibitors; 150,000 compounds, 4.3% hits; AID 894; active = well fitted inhibition curve with a large enough effect, not every such curve was filed as active; inconclusive = small, poorly fitted or top-dose-only effect, or another doubt; inactive = no such curve, though single readings can be large or run the other way; note: potency is the fitted concentration of half-maximal effect; % is set by controls: 0 for no effect and ±100 for the full control effect
Target sequence (P15428 whole entry, looked up): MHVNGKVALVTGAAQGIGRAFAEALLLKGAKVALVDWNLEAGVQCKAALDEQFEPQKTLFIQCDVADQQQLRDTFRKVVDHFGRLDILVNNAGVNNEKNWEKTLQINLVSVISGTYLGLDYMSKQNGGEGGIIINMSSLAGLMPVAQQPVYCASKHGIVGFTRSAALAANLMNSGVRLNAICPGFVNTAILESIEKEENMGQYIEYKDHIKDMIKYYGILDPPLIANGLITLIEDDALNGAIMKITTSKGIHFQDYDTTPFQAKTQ
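NADH formation kinetics: reaction with 30 uM PGE2 and 1 mM NAD+ (final), 20 nM enzyme, Tris-HCl pH 8 with Tween 20, after 15 min compound preincubation at room temperature. Fluorescence change, last versus first of five reads.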
PNC inhibitor: blocks assembly of the perinucleolar compartment; 140,000 compounds, 3.1% hits; PC3M PTB-GFP, PNC prevalence imaging, 16 h; active compounds read low; activity change (PNC), negative = inhibition, % at 10 µM;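 active = readout at or below -70, meaning at least 70% loss of cells showing the perinucleolar compartment, a nuclear body marking cancer cells; inconclusive = readout between -30 and a set limit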;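 note: plate controls were DMSO wells for no effect and camptothecin positive control wells for full effect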
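Compounds are pinned in duplicate onto adhered PC3M cells stably expressing GFP-tagged PTB and incubated 16 h at 37 C. Cells are then fixed, nuclei stained with Hoechst, and PNC-positive cells counted.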
The depositor's hits bear a star; u = inconclusive; x = not tested or not shown; [ ] = dose if it differs, or a comment. Rows were chosen to be rich in hits. Some 11% of all compounds tested hit in one or more screens of this group. Unless noted, calls come from the whole dose curve; as a rule, active = well fitted curve in the direction sought with a large enough effect; inconclusive = small, poorly fitted or top-dose-only effect, or another doubt; inactive = no such curve, though single readings can be large; an effect the other way counts as inactive or inconclusive.

SMILES	HttQ103 aggreg	GoLoco inh red	HTT cytoprotect	ALDH1A1 block	HPGD block	PNC inhibitor
Oc1ccc(-c2n[nH]c(=S)n2-c2ccc3c(c2)OCCO3)c(O)c1	3.5%	26.3%	x	u	14.1µM*	25.8
CCN(/N=C/c1ccc(Cl)cc1)c1cc(=O)n(C)c(=O)[nH]1	11.7%	14.2%	15.1%[10 µM]	u	28.2µM*	6.0
COc1ccc(/C=N/NC(=O)CSc2nnc(C)n2-c2ccccc2)c(OC)c1OC	-12.1%	5.8%	3.9%	3.4%	6.1%	u
O=C(N/N=C/C=C/c1ccccc1)c1cccc(Br)c1	-14.2%	-10.1%	-21.4%	-10.7%	-9.2%	24.7
COCCn1c(=O)c(-c2ccccc2)nc2cnc(Oc3ccc(OC)cc3)nc21	x	57.6%	-43.1%	u	x	x
CCN(CC)c1nc(OC)nc(-n2nnc(C(C)=O)c2C)n1	u	2.1%	-2.8%	-7.6%	-17.9%	22.9
COC(=O)N/N=C(\C)c1ccc2ccccc2c1OC(F)F	u	12.2%	0.794µM*	8.1%	-9.5%	67.7
Cc1cc(C)c(S(=O)(=O)NCC23C=CC(O2)C2C(=O)N(c4ccccc4)C(=O)C23)c(C)c1 (centres undefined)	-5.8%	-22.4%	-27.3%	2.51µM*	35.5µM*	87.4
Cc1ccc(C(=O)NC(=S)Nc2cc(-c3nc4ccccc4s3)ccc2C)cc1	5.7%	6.4%	-4.7%	-8.0%	-10.6%	-108.8*
O=C(NCc1ccco1)c1cccc(S(=O)(=O)N2CCCCC2)c1	-2.6%	7.1%	14.8%[10 µM]	u	-17.3%	-100.0*
COc1cccc(C(=O)NN2C(=O)C3C4C=CC(O4)C3C2=O)c1 (centres undefined)	-6.9%	-13.1%	-14.6%	14.1µM*	1.8%	-11.5
CN(CCO)c1cnccn1	-14.3%	0.0%	-10.9%	-6.2%	x	x
O=C(NC(=S)Nc1ccc(S(=O)(=O)Nc2nccs2)cc1)c1ccc(F)cc1	14.8%	-0.9%	-7.5%[10 µM]	17.8µM*	-23.4%	-3.4
CCC(C)c1ccc(NC(=O)c2cccnc2)cc1 (centres undefined)	-2.3%	-4.7%	-25.8%[10 µM]	u	-10.7%	1.4
O=S(=O)(c1cccc(-c2nnc3n2CCCCC3)c1)N1CCCC1	1.7%	0.2%	-16.9%	-2.6%	x	x
CN(C)S(=O)(=O)c1cc(S(=O)(=O)N(C)C)c(Cl)cc1N	-6.3%	3.8%	-0.1%	12.6µM*	-5.6%	9.7
CCOC(=O)C1=C(C)NC(C)=C(C(=O)OCC)C1c1ccco1	-6.9%[9.22 µM]	5.3%	-30.7%[10 µM]	x	x	x
O=C(NCc1ccc(C(F)(F)F)cc1)C12CN(Cc3ccccc3)CC1C(c1cccc([N+](=O)[O-])c1)=NO2 (centres undefined)	-7.1%	6.4%	-7.9%[10 µM]	u	-19.0%	18.7
Cc1ccc(N2C(=O)c3ccc(C(=O)N4CCOCC4)cc3C2=O)cc1C	7.9%	-3.7%	1.6%[10 µM]	u	-5.0%	-9.8
C=CSc1sc(Cl)c(N(C)C)c1[N+](=O)[O-]	u	-2.5%	37.6%[10 µM]	7.94µM*	x	x
O=C(NCC1CCCO1)c1cccc(F)c1 (centres undefined)	2.1%	-3.0%	7.8%	5.4%	22.4µM*	-20.3
C=C(C)CNC(=S)Nc1sc2c(c1C(=O)OCC)CC(C)(C)OC2	4.7%	x	2.0%[10 µM]	12.6µM*	x	-8.6
CCOc1ccc(N(CC(=O)Nc2cccc(F)c2)S(=O)(=O)c2c(C)noc2C)cc1	u	11.9%	-29.4%	7.5%	-2.6%	29.6
O=C(O)C1CCN(S(=O)(=O)c2ccc(Oc3ccccc3)cc2)CC1	-18.4%	12.0%	-6.2%	22.1%	-1.1%	-82.6*
CCN(CC)S(=O)(=O)c1ccc(OC)c(NC(=S)Nc2cccc(C)c2)c1	-19.9%	10.1%	7.6%[10 µM]	11.2µM*	-14.4%	15.2
SMILES	HttQ103 aggreg	GoLoco inh red	HTT cytoprotect	ALDH1A1 block	HPGD block	PNC inhibitor
O=C(CNc1ccccc1Cl)N/N=C1\CCCc2ccccc21	-13.9%[9.22 µM]	11.9%	-29.2%[10 µM]	3.0%	x	x
Cc1nc(N2CCCCC2)sc1C(=O)c1ccc(Cl)c([N+](=O)[O-])c1	-2.7%	16.0%	u	7.94µM*	x	x
CC(C)=C1C(=O)NN(c2ccc(F)c(Cl)c2)C1=O	16.0%	51.3%	10.2%	-1.8%	8.91µM*	15.5
CC(=O)C1=C(C)NC(SCC(=O)c2ccc(F)cc2)=C(C#N)C1CC(C)C (centres undefined)	5.8%	10.7%	x	10.7%	22.4µM*	u
COc1cc(OC)c(-c2nn3c(-c4cccnc4)nnc3s2)cc1OC	5.2%	x	-13.9%	54.5%	x	-2.0
Cc1ccccc1OCC(O)Cn1c(NCc2ccccc2)nc2c1c(=O)[nH]c(=O)n2C (centres undefined)	17.4%	2.0%	-11.1%	2.0%	-0.8%	24.4
O=c1cc(O)c2ccccc2n1Cc1ccccc1	-5.3%	50.2%	-32.8%	u	x	x
CNc1nc(=S)[nH]c2ccccc12	-1.6%[9.22 µM]	-5.7%	-5.3%[10 µM]	x	x	x
C=CCCCCCCCC(=O)OC	10.1%[9.22 µM]	-0.8%	-4.2%[10 µM]	17.8µM*	x	x
COCC(=O)N1CCC[C@@]2(CCN(C(=O)Nc3cccc(C#N)c3)C2)C1	x	-1.0%	u	-14.5%	-10.5%	x
O=C(CSc1nnnn1C1CCCC1)N1CCN(C(=O)c2ccco2)CC1	20.8%	7.5%	-4.5%[10 µM]	14.1µM*	-1.8%	42.4
CCNc1ncc2nc(-c3ccc(Cl)cc3)c(=O)n(C)c2n1	x	4.0%	-14.4%	u	x	x
Cc1ccc(S(=O)(=O)Nc2ccc(NC(=O)CN3CCCCC3)cc2)cc1	2.1%	11.8%	-4.7%	-1.7%	2.3%	50.4
COc1cccc(C(=O)NN2c3ccccc3CCc3ccccc32)c1	-19.4%	-0.8%	-9.1%[10 µM]	-7.2%	-21.3%	u
COc1ccc(CCNC(=O)c2cc(-c3cccs3)on2)cc1OC	31.0%	4.0%	3.55µM*	3.4%	-7.5%	u
Fc1ccccc1C1c2cccn2CCN1C(=S)Nc1ccc(Br)cc1 (centres undefined)	u	17.2%	-74.0%	14.1µM*	x	x
CCOC(=O)C1=C(C)NC(=O)NC1c1ccc(-c2ccc(Cl)cc2)o1 (centres undefined)	-13.3%[9.22 µM]	29.7%	19.3%[10 µM]	6.4%	x	x
C[N+]1(C2CCC3CCCC2C3O)CCCC1 (centres undefined)	-4.2%	2.82µM*	1.2%[10 µM]	3.4%	-3.8%	19.8
N.N.O=C(O)C1(C(=O)O)CCC1.[Pt]	x	-11.7%	-54.1%	u	u	x
CC(=O)Oc1ccc2c(c1)O/C(=C\c1ccncc1)C2=O	-1.6%[9.22 µM]	8.9%	44.7%[10 µM]	x	x	x
CN1/C(=C/C=N/n2cnnc2)C(C)(C)c2ccccc21	-11.1%	83.4%	-6.3%[10 µM]	2.9%	-23.6%	u
O=C(c1ccco1)N1c2ccccc2Sc2ccccc21	19.4%	-6.6%	-15.8%[10 µM]	u	-20.1%	218.2
CCOC(=O)c1c(-c2ccc(OC)cc2)csc1NC(=O)C1CCCO1 (centres undefined)	11.3%[9.22 µM]	-2.4%	7.2%[10 µM]	8.91µM*	x	x
COc1ccc(-n2c(=O)c(-c3cccs3)nc3cncnc32)cc1	x	2.3%	13.6%	u	x	x
CCCNS(=O)(=O)c1ccc(CCC(=O)NCCc2ccc(OC)c(OC)c2)cc1	-17.4%[9.22 µM]	-4.1%	-12.5%[10 µM]	u	x	x
Cc1ccccc1Nc1nc(-c2sc(NC(=O)c3ccccc3)nc2C)cs1	1.4%	18.8%	-32.0%	20µM*	u	3.6
